Bioassay records (PubChem)
TDP43 rescue = TDP-43 toxicity inhibition in yeast; AID 652104; TDP-43 expressing yeast growth rescue, BacTiter-Glo, 24 h; 410,000 compounds, 1.8% hits; Potency, µM (highest dose often 46.1 µM), for the others: at the highest dose growth rescue (activation), most hits filed as activators; also: % of control where 0% means no effect; nearly all actives have a fitted effect of over 50% in size
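Readout is BacTiter-Glo luminescence of cell growth, so inhibitors register as activators. TDP-43-expressing yeast at OD600=0.02 in galactose medium, after raffinose pregrowth to mid-log, were incubated with compound for 24 hr at 30 deg C.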
FUS yeast rescue = rescues growth of FUS-expressing yeast; AID 1347120; 390,000 compounds, 0.24% hits; S. cerevisiae FUS-expressing, growth rescue, OD600, 24 h; Potency, µM (series often up to 76.6 µM), usual class: activators;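 also: plate controls were DMSO vehicle for no effect and reference control for full effect; nearly all actives have a fitted effect of over 55% in size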
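Quantitative HTS measuring growth restoration of FUS-toxic yeast. Galactose-induced cells (OD 0.005) were exposed 24hr at 30C to compounds at several concentrations, then absorbance at 600 nm was recorded.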
Mito fusion yeast = mitochondrial division inhibition or fusion activation | Potency, µM (highest dose often 46.1 µM), for inactives: at the top dose growth rescue (activation), usual class: activators | 320,000 compounds, 0.23% hits | S. cerevisiae fusion-defective mutant growth rescue, CellTiterGlo 48 h; also: % of control where 0% means no effect; nearly all actives have a fitted effect of over 45% in size
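S. cerevisiae fusion-defective temperature-sensitive mutants (e.g. fzo1-1, mgm1-5) grown 48 h at 37C in YPEG (ethanol/glycerol non-fermentable) medium with 23 nl compound per well; growth rescue read as CellTiterGlo luminescence.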
Abeta rescue = A-beta toxicity reversal in yeast. yeast expressing A-beta42, growth rescue, OD600, 48 h; response scale: 0% DMSO, 100% iron-clioquinol control. Potency, µM (top dose mostly 46.1 µM), most hits filed as activators. 410,000 compounds, 0.063% hits. AID 1347071; also: nearly all actives have a fitted effect of over 55% in size
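Yeast A-beta toxicity model in growth medium with pinned compounds, 48 h at 30 C; growth read as absorbance at 600 nm. Normalized to FeCl3/clioquinol equimolar mix (positive) and DMSO (negative).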
aSyn yeast inh = inhibitors of alpha-synuclein toxicity in yeast. Yeast expressing alpha-synuclein, growth rescue, BacTiter-Glo, 24 h. 370,000 compounds, 0.14% hits. Potency, µM (series often up to 46.1 µM), for inactives: at the top dose growth rescue (activation), hits mostly activators; also: % of control where 0% means no effect; nearly all actives have a fitted effect of over 65% in size
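Readout is rescue of growth in alpha-synuclein-expressing yeast, so inhibitors of toxicity appear as activators. Growth after 24 hr at 30 deg C in galactose medium is quantified by luminescence.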
* marks the source's active call; other numbers are inactive results; ! = not active in a repeat. Most compounds without a hit are left out; they make up all but 2.2% or so of the library. Calls follow the shape of the dose curve; as a rule, active = well fitted curve in the direction sought with a large enough effect; inconclusive = small, poorly fitted or top-dose-only effect, or another doubt; inactive = no such curve, though single readings can be large; an effect the other way counts as inactive or inconclusive. Potency is read from the fitted curve at half-maximal effect.

`CCCc1cc(=O)oc2cc(OCC(=O)N(C)C)c(Cl)cc12` gave TDP43 rescue -5.3%, FUS yeast rescue inactive, Mito fusion yeast 4.7%, Abeta rescue inactive and aSyn yeast inh -0.6%.
O=C(NC1CC1)c1cc2c(s1)-c1ccccc1OC2 was read as TDP43 rescue inconclusive, FUS yeast rescue inactive, Mito fusion yeast 11.1%, Abeta rescue inactive and aSyn yeast inh -13.7%.
CC(=O)Nc1c(-c2ccc(C)cc2)nc2ncccn12 was read as FUS yeast rescue inactive.
`Cc1ccc(-c2nc3ccc(Br)cn3c2Cc2ccccc2)cc1` gave TDP43 rescue 4.5%, FUS yeast rescue inactive, Abeta rescue inactive and aSyn yeast inh 3.2%.
For CC[C@H](NC(=O)c1c(C)c(-c2ccccc2)nc2ccccc12)c1ccccc1 the results were TDP43 rescue 0.0%, FUS yeast rescue inactive, Mito fusion yeast 20.6µM*!, Abeta rescue inactive and aSyn yeast inh -5.0%.
CC1CCN(C(=O)C(C)OC(=O)c2ccc(S(C)(=O)=O)c([N+](=O)[O-])c2)CC1 (stereo not given) was read as aSyn yeast inh -9.8%.
COc1ccccc1OCC(=O)NNC(=S)NC(=O)c1ccco1 was read as TDP43 rescue 29.2%, FUS yeast rescue inactive, Mito fusion yeast 3.5%, Abeta rescue 7.94µM* and aSyn yeast inh inconclusive.
`CCC(Oc1ccccc1)C(=O)Nc1cc(-c2cccc(C)c2)nn1-c1ccccc1` (stereo not given) gave TDP43 rescue -9.0%, FUS yeast rescue inactive and Abeta rescue inactive.
O=C(COC(=O)c1cccc(Cl)c1Cl)NCc1cccs1 was read as TDP43 rescue 12.6µM*, FUS yeast rescue inactive, Mito fusion yeast -10.6%, Abeta rescue inactive and aSyn yeast inh -0.3%.
`CCOC(=O)Nc1ccc(/C=C/c2ccnc3ccccc23)cc1` gave aSyn yeast inh -8.9%.
Cc1nc(/C(N)=N/OC(=O)c2cccc(Cl)c2)c(C(F)(F)F)o1 was read as TDP43 rescue 20µM*, FUS yeast rescue inactive, Mito fusion yeast 7.6%, Abeta rescue inactive and aSyn yeast inh 0.6%.
Screening CCCn1ccc2c(OCC(=O)Nc3ccc(NC(C)=O)cc3)cccc2c1=O returned TDP43 rescue -3.5%, FUS yeast rescue inactive, Mito fusion yeast -2.0%, Abeta rescue inactive and aSyn yeast inh -6.3%.
`CN1C(=O)C(N=Nc2ccc([N+](=O)[O-])cc2)SC1=S` (stereo not given) gave TDP43 rescue -95.4%, FUS yeast rescue inactive, Abeta rescue inactive and aSyn yeast inh -71.0%.
Clc1ccc(N2CCN(c3ccnc(Cl)n3)CC2)cc1 was read as TDP43 rescue 17.8µM*, FUS yeast rescue inactive, Abeta rescue inactive and aSyn yeast inh inconclusive.
`NC1CCN(c2c(F)cc3c(=O)c(C(=O)O)cn(C4CC4)c3c2Cl)C1` (stereo not given) gave TDP43 rescue -8.0%, FUS yeast rescue inactive, Mito fusion yeast -0.9%, Abeta rescue inactive and aSyn yeast inh -24.6%.
For O=C(NCc1ccco1)C1CCCN(S(=O)(=O)c2cccs2)C1 (stereo not given) the results were FUS yeast rescue inactive.
Screening CC(=O)c1cccc(-c2ccnc3c2CC(C(=O)Nc2ccc(C(C)C)cc2)O3)c1 (stereo not given) returned TDP43 rescue 20µM*, FUS yeast rescue inactive, Abeta rescue inconclusive and aSyn yeast inh 11.3%.
For CC1CCc2c(c3ccccc3n2C(=O)CCl)C1 (stereo not given) the results were TDP43 rescue 2.82µM*, FUS yeast rescue inactive, Mito fusion yeast -15.0%, Abeta rescue inactive and aSyn yeast inh -13.4%.
`CCC[C@H]1[C@@H](NCc2cccs2)CC[C@@]23CCCN2C(=O)CCC[C@@H]13` gave FUS yeast rescue inactive.
`C(#CC1=CCCCC1)CNCc1ccccc1` gave FUS yeast rescue inactive.
Cc1ccc(C)c(S(=O)(=O)N2CCCOC2CNC(=O)C(=O)NCCc2ccccc2)c1 (stereo not given) was read as TDP43 rescue 0.0%, FUS yeast rescue inactive, Mito fusion yeast 3.4%, Abeta rescue inactive and aSyn yeast inh -3.7%.
Screening COc1cc(C(=O)N2CCc3c([nH]c4ccccc34)C2c2ccccc2)cc(OC)c1OC (stereo not given) returned TDP43 rescue 8.4%, FUS yeast rescue inconclusive and Abeta rescue inactive.
